# Where a name gives a salt, the structure may show the parent alone. Over roughly 2,000 compounds, “fractional viability relative to vehicle” has its median near 0.91; the lowest 2% begin near 0.045. This is one part of a sample in which the lowest values are shown more often than they occur.
# Test system: TYKNU
# Assay: fractional viability relative to vehicle; TYKNU is a high-grade serous ovarian cancer line; higher = less growth inhibition
# Conditions: 72 h
# Summary of the method: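 TYKNU control cells or lentiCRISPRv2 knockout derivatives were seeded at 500 cells per well into drug-stamped 384-well plates holding a ~2100-compound library at 2 or 10 μM, in duplicate. Cells were grown at 37 °C in 5% CO2 in RPMI 1640 with 10% FBS, and drug treatment lasted 72 h. Viability was read by Cell Titer Glo luminescence. Duplicate treatment wells were averaged and normalised to duplicate control wells from the same plate position.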
# [1] = 2uM, genotype: DNM1L knockout (sgDNM1L #1)
# [2] = 2uM, genotype: sgCTRLA1 (non-targeting control)
# [3] = 10uM, genotype: DNM1L knockout (sgDNM1L #1)
# [4] = 10uM, genotype: sgCTRLA1 (non-targeting control)
Structure (SMILES),fractional viability [1],fractional viability [2],fractional viability [3],fractional viability [4]
C[C@@H]1CC[C@@]2(OC1)O[C@H]1C[C@H]3[C@@H]4CC=C5C[C@@H](O[C@@H]6O[C@H](CO)[C@@H](O[C@@H]7O[C@@H](C)[C@H](O)[C@@H](O)[C@H]7O)[C@H](O)[C@H]6O[C@@H]6O[C@@H](C)[C@H](O)[C@@H](O)[C@H]6O)CC[C@]5(C)[C@H]4CC[C@]3(C)[C@H]1[C@@H]2C [Dioscin],0.0559,0.0816,0.0468,0.0196
Cc1cc2c(C(C)C)c(O)c(O)c(C=O)c2c(O)c1-c1c(C)cc2c(C(C)C)c(O)c(O)c(C=O)c2c1O [Gossypol],0.9,1.04,0.253,0.247
CCN(Cc1ccc(Cl)nc1)/C(=C/[N+](=O)[O-])NC [Nitenpyram],0.733,1.08,0.638,0.862
Cc1ccc(-n2nccn2)c(C(=O)N2CCN(c3nc4cc(Cl)ccc4o3)CC[C@H]2C)c1 [Suvorexant (MK-4305)],0.969,1.14,0.861,1.04
CC(C)=CCC[C@]1(C)C=Cc2c(O)c3c(c(CC=C(C)C)c2O1)O[C@]12C(=C[C@@H]4C[C@H]1C(C)(C)O[C@@]2(C/C=C(/C)C(=O)O)C4=O)C3=O [Gambogic Acid],0.068,0.0361,0.0214,0.00876
CN(C)Cc1c[nH]c2ccccc12 [Gramine],0.908,1.14,0.859,0.971
[O-][n+]1ccccc1[S-].[O-][n+]1ccccc1[S-].[Zn+2] [Zinc Pyrithione],0.0424,0.0207,0.0251,0.0128
Cc1sc2c(c1C)C(c1ccc(Cl)cc1)=N[C@@H](CC(N)=O)c1nnc(C)n1-2,0.35,0.412,0.319,0.408
c1ccc([C@@H]2C[C@H]2NC2CCNCC2)cc1,0.728,0.964,0.712,0.824
CC(=O)Nc1ccc(Cc2ccc(NC(C)=O)cc2)cc1,0.759,0.99,0.747,0.791
O=C(O[C@H]1C[C@H]2CC[C@@H](C1)[N+]21CCCC1)C(O)(c1ccccc1)c1ccccc1 [Trospium chloride],0.962,1.06,0.908,1.09
Cc1cccc(Cc2c[nH]cn2)c1C [Detomidine HCl],1.07,1.01,0.798,1.1
CN[C@@H]1C[C@H]2O[C@@](C)([C@@H]1OC)n1c3ccccc3c3c4c(c5c6ccccc6n2c5c31)C(=O)NC4 [Staurosporine],0.092,0.066,0.0336,0.0269
Cn1c(COP(=O)(NCCBr)NCCBr)cnc1[N+](=O)[O-],1.47,1.27,0.89,1.27
